According to the supplement of paper PMC10037445:
Values joined by “and” are separate entries in the source; they are usually repeats but may differ in a detail not shown here. Equal values may be shown once. ± gives the standard deviation of the averaged measurements. Over roughly 2,900 compounds, “IRF Lucia reporter activity, fold change vs agonist alone” has its median near 0.9; the highest 2% begin near 2.8. What follows is part of a selection rich in the highest values, with near analogues and random picks from the rest.

Experiments:
RAW-Dual [1] = assay: IRF Lucia reporter activity, fold change vs agonist alone; cytotoxicity flag (confluency mask): not cytotoxic; higher = enhanced IRF activity
Procedure, shortened: (§1)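 RAW-Dual macrophages (50,000 cells/well in DMEM, 384-well plates) received 50 nL of library stock by pin tool, then a PRR agonist 1 h later, and were kept at 37 °C, 5% CO2. After 20 hours, supernatant was read for IRF by QuantiLuc luminescence and for NF-κB by QuantiBlue absorbance at 620 nm. Reporter activity is fold change over agonist-alone wells. Cytotoxic wells had IncuCyte confluency below 70% of agonist controls in both mask sets.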

RAW-Dual [2] = assay: IRF Lucia reporter activity, fold change vs agonist alone; higher = enhanced IRF activity; settings: agonist: MPLA (TLR4) […]
Procedure, shortened: as §1

RAW-Dual [3] = assay: IRF Lucia reporter activity, fold change vs agonist alone; cytotoxicity flag (confluency mask): cytotoxic (confluency <70% of control); higher = enhanced IRF activity
Procedure, shortened: as §1

[4] = agonist: 3'3'-cGAMP (STING) 10 ug/mL
[5] = library stock concentration (final ~1000-fold dilution): 10 mM, cytotoxicity flag (confluency mask): not cytotoxic
[6] = library stock concentration (final ~1000-fold dilution): 10 mM, cytotoxicity flag (confluency mask): cytotoxic (confluency <70% of control)

CC1CNc2c(cccc2S(=O)(=O)NC(CCCNC(=N)N)C(=O)N2CCC(C)CC2C(=O)O)C1 (configuration not stated) (library stock concentration (final ~1000-fold dilution): 10 mM)
IRF Lucia reporter activity (RAW-Dual [1]; [4]): 1.01 | IRF Lucia reporter activity (RAW-Dual [1]; agonist: LPS (TLR4) 0.1 ug/mL): 0.919

O=C(O)c1cc(I)ccc1NC(=O)C(Cc1ccccc1)NCc1ccccc1 (configuration not stated)
IRF Lucia reporter activity (RAW-Dual [2]; [5]): 1.05

O=C(O)c1cc(I)ccc1NC(=O)C(Cc1ccccc1)NCc1ccccc1 (configuration not stated) (library stock concentration (final ~1000-fold dilution): 10 mM)
IRF Lucia reporter activity (RAW-Dual [1]; [4]): 1.17 | IRF Lucia reporter activity (RAW-Dual [1]; agonist: LPS (TLR4) 0.1 ug/mL): 1.41

Nc1nc2[nH]cc(CCc3ccc(C(=O)NC(CCC(=O)O)C(=O)O)cc3)c2c(=O)[nH]1 (configuration not stated) (library stock concentration (final ~1000-fold dilution): 10 mM water)
IRF Lucia reporter activity (RAW-Dual [1]; [4]): 1.15 and 0.82 | IRF Lucia reporter activity (RAW-Dual [1]; agonist: LPS (TLR4) 0.1 ug/mL): 0.998 and 0.771

Nc1nc2[nH]cc(CCc3ccc(C(=O)NC(CCC(=O)O)C(=O)O)cc3)c2c(=O)[nH]1 (configuration not stated)
IRF Lucia reporter activity (RAW-Dual [2]; library stock concentration (final ~1000-fold dilution): 10 mM water, cytotoxicity flag (confluency mask): not cytotoxic): 1.12

CC(C)CC1NC(=O)C(C(C)C)NC(=O)C2CCCN2C(=O)C(CC(=O)O)NC(=O)C(Cc2c[nH]c3ccccc23)NC1=O (configuration not stated) (library stock concentration (final ~1000-fold dilution): 10 mM)
IRF Lucia reporter activity (RAW-Dual [1]; [4]): 1.23 | IRF Lucia reporter activity (RAW-Dual [1]; agonist: LPS (TLR4) 0.1 ug/mL): 1.01

CN1C(=O)NC(Cc2c[nH]c3c(Cl)cccc23)C1=O (configuration not stated) (library stock concentration (final ~1000-fold dilution): 10 mM)
IRF Lucia reporter activity (RAW-Dual [1]; [4]): 0.896 | IRF Lucia reporter activity (RAW-Dual [1]; agonist: LPS (TLR4) 0.1 ug/mL): 0.697

CN1C(=O)C(Cc2c[nH]c3ccccc23)NC1=S (configuration not stated) (library stock concentration (final ~1000-fold dilution): 10 mM)
IRF Lucia reporter activity (RAW-Dual [1]; [4]): 0.553 | IRF Lucia reporter activity (RAW-Dual [1]; agonist: LPS (TLR4) 0.1 ug/mL): 3.04

CC(=O)OCC1OC([S-])C(OC(C)=O)C(OC(C)=O)C1OC(C)=O.CCP(CC)CC.[Au+] (configuration not stated)
IRF Lucia reporter activity (RAW-Dual [2]; [6]): 0.0231

CC(=O)OCC1OC([S-])C(OC(C)=O)C(OC(C)=O)C1OC(C)=O.CCP(CC)CC.[Au+] (configuration not stated) (library stock concentration (final ~1000-fold dilution): 10 mM)
IRF Lucia reporter activity (RAW-Dual [3]; [4]): 0.0169 | IRF Lucia reporter activity (RAW-Dual [3]; agonist: LPS (TLR4) 0.1 ug/mL): 0.0188

CC(=O)OC1CC/C(C)=C/CC/C(C)=C/CC2(C(C)C)CCC1(C)O2 (configuration not stated) (library stock concentration (final ~1000-fold dilution): 10 mM)
IRF Lucia reporter activity (RAW-Dual [1]; [4]): 0.818 ± 0.25 | IRF Lucia reporter activity (RAW-Dual [1]; agonist: LPS (TLR4) 0.1 ug/mL): 0.744 ± 0.15

O=C(/C=C/c1ccc(O)c(O)c1)O[C@@H]1C[C@@](O)(C(=O)O)C[C@@H](O)[C@@H]1O (library stock concentration (final ~1000-fold dilution): 10 mM)
IRF Lucia reporter activity (RAW-Dual [1]; [4]): 1.02 | IRF Lucia reporter activity (RAW-Dual [1]; agonist: LPS (TLR4) 0.1 ug/mL): 1.23

CS(=O)(=O)O.Cc1c(O)cccc1C(=O)NC(CSc1ccccc1)C(O)CN1CC2CCCCC2CC1C(=O)NC(C)(C)C (configuration not stated) (library stock concentration (final ~1000-fold dilution): 10 mM)
IRF Lucia reporter activity (RAW-Dual [1]; [4]): 0.918 | IRF Lucia reporter activity (RAW-Dual [1]; agonist: LPS (TLR4) 0.1 ug/mL): 3.62

CC(C)(C)NC(=O)C1CN(Cc2cccnc2)CCN1CC(O)CC(Cc1ccccc1)C(=O)NC1c2ccccc2CC1O.O=S(=O)(O)O (configuration not stated) (library stock concentration (final ~1000-fold dilution): 10 mM)
IRF Lucia reporter activity (RAW-Dual [1]; [4]): 1.1 | IRF Lucia reporter activity (RAW-Dual [1]; agonist: LPS (TLR4) 0.1 ug/mL): 0.77

CS(=O)(=O)O.Cc1c(O)cccc1C(=O)NC(CSc1ccccc1)C(O)CN1CC2CCCCC2CC1C(=O)NC(C)(C)C (configuration not stated)
IRF Lucia reporter activity (RAW-Dual [2]; [5]): 2.24

CC(C)c1nc(CN(C)C(=O)NC(C(=O)NC(Cc2ccccc2)CC(O)C(Cc2ccccc2)NC(=O)OCc2cncs2)C(C)C)cs1 (configuration not stated) (library stock concentration (final ~1000-fold dilution): 10 mM)
IRF Lucia reporter activity (RAW-Dual [1]; [4]): 0.757 | IRF Lucia reporter activity (RAW-Dual [1]; agonist: LPS (TLR4) 0.1 ug/mL): 1.34

CC(C)c1nc(CN(C)C(=O)NC(C(=O)NC(Cc2ccccc2)CC(O)C(Cc2ccccc2)NC(=O)OCc2cncs2)C(C)C)cs1 (configuration not stated)
IRF Lucia reporter activity (RAW-Dual [2]; [5]): 1.07

Cc1cc(C(=O)NC(C)(C)C)cc(C#Cc2ccc3c4c(oc3c2)C(C)(C)c2cc(NS(C)(=O)=O)ccc2C4=O)n1 (library stock concentration (final ~1000-fold dilution): 10 mM)
IRF Lucia reporter activity (RAW-Dual [1]; [4]): 0.196 | IRF Lucia reporter activity (RAW-Dual [1]; agonist: LPS (TLR4) 0.1 ug/mL): 0.504

CCC1=CC2CN(C1)Cc1c([nH]c3ccccc13)C(C(=O)OC)(c1cc3c(cc1OC)N(C)C1C(O)(C(=O)OC)C(OC(C)=O)C4(CC)C=CCN5CCC31C54)C2 (configuration not stated) (library stock concentration (final ~1000-fold dilution): 10 mM)
IRF Lucia reporter activity (RAW-Dual [3]; [4]): 0.371 | IRF Lucia reporter activity (RAW-Dual [3]; agonist: LPS (TLR4) 0.1 ug/mL): 2.95

CCC1(O)CC2CN(CCc3c([nH]c4ccccc34)C(C(=O)OC)(c3cc4c(cc3OC)N(C)C3C(O)(C(=O)OC)C(OC(C)=O)C5(CC)C=CCN6CCC43C65)C2)C1.O=S(=O)(O)O (configuration not stated) (library stock concentration (final ~1000-fold dilution): 10 mM)
IRF Lucia reporter activity (RAW-Dual [3]; [4]): 0.226 | IRF Lucia reporter activity (RAW-Dual [3]; agonist: LPS (TLR4) 0.1 ug/mL): 2.16

CCC1(O)CC2CN(CCc3c([nH]c4ccccc34)C(C(=O)OC)(c3cc4c(cc3OC)N(C)C3C(O)(C(=O)OC)C(OC(C)=O)C5(CC)C=CCN6CCC43C65)C2)C1.O=S(=O)(O)O (configuration not stated)
IRF Lucia reporter activity (RAW-Dual [2]; [6]): 2.07

CCC1(O)CC2CN(CCc3c([nH]c4ccccc34)C(C(=O)OC)(c3cc4c(cc3OC)N(C=O)C3C(O)(C(=O)OC)C(OC(C)=O)C5(CC)C=CCN6CCC43C65)C2)C1.O=S(=O)(O)O (configuration not stated)
IRF Lucia reporter activity (RAW-Dual [2]; [5]): 1.06

CCC1(O)CC2CN(CCc3c([nH]c4ccccc34)C(C(=O)OC)(c3cc4c(cc3OC)N(C=O)C3C(O)(C(=O)OC)C(OC(C)=O)C5(CC)C=CCN6CCC43C65)C2)C1.O=S(=O)(O)O (configuration not stated) (library stock concentration (final ~1000-fold dilution): 10 mM)
IRF Lucia reporter activity (RAW-Dual [1]; [4]): 0.107 | IRF Lucia reporter activity (RAW-Dual [1]; agonist: LPS (TLR4) 0.1 ug/mL): 2.02

CCC1=CC2CN(C1)Cc1c([nH]c3ccccc13)C(C(=O)OC)(c1cc3c(cc1OC)N(C)C1C(O)(C(=O)OC)C(OC(C)=O)C4(CC)C=CCN5CCC31C54)C2 (configuration not stated)
IRF Lucia reporter activity (RAW-Dual [2]; [6]): 2.68

CCCCS(=O)(=O)NC(Cc1ccc(OCCCCC2CCNCC2)cc1)C(=O)O.Cl.O (configuration not stated) (library stock concentration (final ~1000-fold dilution): 10 mM)
IRF Lucia reporter activity (RAW-Dual [1]; [4]): 0.894 | IRF Lucia reporter activity (RAW-Dual [1]; agonist: LPS (TLR4) 0.1 ug/mL): 1.35
